High-throughput results: PubChem, National Center for Advancing Translational Sciences (NCATS)
An excerpt weighted towards active compounds, which were near 2.6% of everything screened.
SmPrx2 inh = Schistosoma mansoni Prx2 inhibition; S. mansoni Prx2 activity coupled to TGR/GSH (TGR is thioredoxin glutathione reductase), NADPH fluorescence loss, qHTS; Potency, µM; 65,000 compounds, 0.07% hits; AID 448
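Activity is read as the drop in NADPH fluorescence (365/450 nm), recorded every 30 sec for 8 min after H2O2 addition. Prx2 is coupled to TGR-driven NADPH oxidation through glutathione, in phosphate buffer pH 7.4.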
Anthrax LT inh = blocks cellular internalization of anthrax lethal toxin; Cells, anthrax lethal toxin internalization, FRET ratio (460/530); Potency, µM (highest dose often 40 µM), most hits filed as inhibitors; 70,000 compounds, 0.67% hits; note: nearly all actives have a fitted effect of over 50% in size
AmpC nodet inh = blocks E. coli AmpC beta-lactamase in absence of detergent | P00811 | AmpC nitrocefin hydrolysis, absorbance 480 nm, no detergent | Potency, µM (titrated, usually from 28.7 µM) | 71,000 compounds, 1.8% hits | AID 585
Target sequence (P00811 whole entry, looked up): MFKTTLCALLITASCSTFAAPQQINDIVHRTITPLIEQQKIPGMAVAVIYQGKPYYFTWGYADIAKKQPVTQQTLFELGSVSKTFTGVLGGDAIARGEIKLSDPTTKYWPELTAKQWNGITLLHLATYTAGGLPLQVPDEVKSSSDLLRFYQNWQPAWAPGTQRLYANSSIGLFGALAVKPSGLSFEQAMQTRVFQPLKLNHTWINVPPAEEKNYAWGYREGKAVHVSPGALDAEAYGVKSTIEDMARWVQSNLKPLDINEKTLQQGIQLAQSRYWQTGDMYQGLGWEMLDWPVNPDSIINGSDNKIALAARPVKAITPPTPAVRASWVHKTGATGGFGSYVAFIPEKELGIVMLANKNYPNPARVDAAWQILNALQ
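Enzyme, pH 7.0 phosphate. Compound titrations were pre-incubated with AmpC for 15 min at room temperature before nitrocefin (stock 800 uM) addition; product formation was recorded at 480 nm every 20 s for 4 min.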
AmpC det inh = inhibitors of E. coli AmpC beta-lactamase with detergent; P00811; purified AmpC, nitrocefin hydrolysis with detergent; Potency, µM (series often up to 28.7 µM); 71,000 compounds, 0.09% hits; AID 584; active = well fitted curve in the direction sought with a large enough effect; inconclusive = small, poorly fitted or top-dose-only effect
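E. coli AmpC (5.3 nM) in 20 mM phosphate pH 7.0 with 0.01% Triton X-100, preincubated 15 min RT with compound; nitrocefin (2 uL of 800 uM stock) hydrolysis followed by 480 nm absorbance every 20 s over 4 min.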
Numbers stand for hits; [ ] = another dose, or the depositor's remark. Unless noted, calls come from the whole dose curve.

Results for Cc1cc(C)cc(NS(=O)(=O)c2ccc3[nH]cc(C(=O)NCc4ccco4)c(=O)c3c2)c1 ?
SmPrx2 inh: inactive; Anthrax LT inh: inconclusive; AmpC nodet inh: 13µM[single pt active]; AmpC det inh: inactive

How did CCOC(=O)CNc1c(N2CCN(c3ccccn3)CC2)c(=O)c1=O do in these assays?
SmPrx2 inh: inactive; Anthrax LT inh: inactive; AmpC nodet inh: 3.98µM[single pt active]; AmpC det inh: inactive

How did COC(=O)c1ccc(C(/C=C/[C@@H](C)C(=O)N(C)C)NC(=O)OCc2ccccc2)cc1 (stereo partly specified) do in these assays?
Anthrax LT inh: inconclusive; AmpC nodet inh: inactive; AmpC det inh: inactive

What do the screens show for `Cc1ccccc1-c1nc(CS(=O)CC(=O)NCc2ccccc2)c(C)o1` (stereo unspecified)?
SmPrx2 inh: inactive; Anthrax LT inh: inactive; AmpC nodet inh: 3.98µM[single pt active]; AmpC det inh: inactive

How did O=C(C1CCC(CNc2c(N3CCCCC3)c(=O)c2=O)CC1)N1CCCCC1 (stereo unspecified) do in these assays?
SmPrx2 inh: inactive; Anthrax LT inh: inactive; AmpC nodet inh: 3.98µM[single pt active]; AmpC det inh: inactive

How did COc1ncc2nc(-c3cn(C)c4ccccc34)c(=O)n(CCc3ccccc3)c2n1 do in these assays?
SmPrx2 inh: inactive; Anthrax LT inh: inconclusive; AmpC nodet inh: inactive; AmpC det inh: inactive

What do the screens show for `Cc1nc2ccccc2c2oc(C(=O)N3CCc4ccccc4C3)cc12`?
SmPrx2 inh: inactive; Anthrax LT inh: 10µM; AmpC nodet inh: inactive; AmpC det inh: inactive

Results for Cc1c(Cl)cccc1NC(=O)c1cc(-c2ccc(O)cc2)on1 ?
SmPrx2 inh: inactive; Anthrax LT inh: inconclusive; AmpC nodet inh: 13µM[single pt active]; AmpC det inh: inactive

How did COc1ccccc1CN1CCC2(CC1)CCN(S(C)(=O)=O)CC2 do in these assays?
SmPrx2 inh: inactive; Anthrax LT inh: inactive; AmpC nodet inh: inactive; AmpC det inh: inactive

How did COCc1cc(C)nc(N2CCN(c3ccccc3)CC2)c1C#N do in these assays?
SmPrx2 inh: inactive; Anthrax LT inh: 10µM; AmpC nodet inh: inactive; AmpC det inh: inactive

What do the screens show for `CN(C)S(=O)(=O)c1ccc(Oc2ccccc2)cc1`?
SmPrx2 inh: inactive; AmpC nodet inh: inactive; AmpC det inh: inactive

What do the screens show for `COc1cccc(-c2nc(CS(=O)CC(=O)NC3CCCC3)c(C)o2)c1` (stereo unspecified)?
SmPrx2 inh: inactive; Anthrax LT inh: inactive; AmpC nodet inh: 4µM[single pt active]; AmpC det inh: inactive

What do the screens show for `COC(=O)[C@@H]1C[C@H]1[C@@H](NS(=O)(=O)c1ccc2ccccc2c1)c1ccccc1`?
SmPrx2 inh: inactive; Anthrax LT inh: inconclusive; AmpC nodet inh: inactive; AmpC det inh: inactive

How did O=C1C(C2=C(O)c3ccccc3C2=O)=Nc2ccccc21 do in these assays?
SmPrx2 inh: inactive; Anthrax LT inh: inactive; AmpC nodet inh: 12.6µM; AmpC det inh: inactive

How did Clc1cccc(N2CCN(Cc3nc(-c4ccccc4)no3)CC2)c1 do in these assays?
SmPrx2 inh: inactive; Anthrax LT inh: inconclusive; AmpC nodet inh: 4µM[single pt active]; AmpC det inh: inactive

Results for Cc1ccc2oc(=O)c3cc(C(=O)NCCN4CCN(C)CC4)sc3c2c1 ?
SmPrx2 inh: inactive; Anthrax LT inh: inactive; AmpC nodet inh: 3.98µM[single pt active]; AmpC det inh: inactive

What do the screens show for `Cc1n[nH]c(C)c1S(=O)(=O)N1CCCC(C(=O)NCc2cccs2)C1` (stereo unspecified)?
SmPrx2 inh: inactive; Anthrax LT inh: inactive; AmpC nodet inh: inactive; AmpC det inh: inactive

What do the screens show for `Cc1csc(NC(=O)CCCSc2nc3ccccc3s2)n1`?
SmPrx2 inh: inactive; Anthrax LT inh: inactive; AmpC nodet inh: inactive; AmpC det inh: inactive

Results for Cc1ccccc1-c1nc(CS(=O)CC(=O)NCCN2CCOCC2)c(C)o1 (stereo unspecified) ?
SmPrx2 inh: inactive; Anthrax LT inh: inactive; AmpC nodet inh: 3.98µM[single pt active]; AmpC det inh: inactive

Results for N[C@@H](Cc1cccc([N+](=O)[O-])c1)C(=O)O ?
SmPrx2 inh: inactive; Anthrax LT inh: inactive[8 µM]; AmpC nodet inh: inactive[5.75 µM]; AmpC det inh: inactive[5.75 µM]

What do the screens show for `CC1CCCCN1CCNC(=O)CC1Oc2ccccc2NC1=O` (stereo unspecified)?
SmPrx2 inh: inactive; Anthrax LT inh: inconclusive; AmpC nodet inh: 2.5µM[single pt active]; AmpC det inh: inactive

Results for COC(=O)c1ccc(C(NC(=O)OCc2ccccc2)/C(=C/[C@@H](C)C(=O)N[C@@H](CO)Cc2ccccc2)c2cccnc2)cc1 (stereo partly specified) ?
Anthrax LT inh: inactive; AmpC nodet inh: inactive; AmpC det inh: inactive

What do the screens show for `CC(C)(C)c1ccc(O)c(CN(Cc2cc(C(C)(C)C)ccc2O)c2ccccc2)c1`?
SmPrx2 inh: inactive; Anthrax LT inh: inactive[8 µM]; AmpC nodet inh: inactive[5.75 µM]; AmpC det inh: inactive[5.75 µM]
